# Shown are actives, neighbours in structure and some others; about 21% of the full set was active somewhere.
# Pf growth 96h – Primary qHTS for delayed death inhibitors of the malarial parasite plastid, 96 hour incubation; P. falciparum luciferase reporter growth, 96 h; Potency, µM (doses to about 28.7 µM), for inactives: top-dose activity change, negative = inhibition, hits mostly inhibitors; 320,000 tested, 6.9% active; AID 504834, 2011; active means well fitted inhibition curve with a large enough effect; inconclusive means small, poorly fitted or top-dose-only effect, or another doubt; inactive means no such curve, though single readings can be large or run the other way; further: potency means the concentration at half of the fitted maximal effect; on the % scale 0 is the no-effect control and ±100 the full control effect
#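 Two-generation exposure (96 h) targets delayed-death phenotype. Reporter parasites carrying integrated firefly luciferase, in red cells at 2% hematocrit and 0.05% parasitemia final, kept at 37 C, 5% CO2; luminescence loss indicates inhibition.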
# Shiga inhibitor – A qHTS for Small Molecule Inhibitors of Shiga Toxin; 290,000 tested, 9.2% active; AID 2315, 2010; inhibition, % at 38.7 µM; Vero cells, Shiga toxin protein synthesis inhibition reporter; in the data active means inhibition mostly above about 28%, no sharp cut-off; inactive means mostly below about 43%; further: 0% is about no effect
# CHX counter – Cycloheximide Counterscreen for Small Molecule Inhibitors of Shiga Toxin. cell reporter, cycloheximide protein synthesis inhibition counterscreen. max response, %. 300,000 tested, 12% active; in the data active means max response mostly above about 13%, no sharp cut-off; inactive means mostly below about 14%; further: read at 38.3 µM for the half of the compounds with a filed dose; 0% is about no effect
# SARS PLP yeast – qHTS of Yeast-based Assay for SARS-CoV PLP | S. cerevisiae expressing SARS-CoV PLpro, growth rescue | Potency, µM (top dose mostly 32.9 µM), inactives show top-dose activity, positive = growth rescue, usual class: activators | 330,000 tested, 0.19% active; further: potency means the concentration at half of the fitted maximal effect; 0% is about no effect; nearly all actives have a fitted effect of over 55% in size
# Pf growth 48h – Primary qHTS for delayed death inhibitors of the malarial parasite plastid, 48 hour incubation; 310,000 tested, 5.9% active; P. falciparum luciferase growth in erythrocytes, 48 h; Potency, µM (titrated, usually from 28.7 µM), without a hit: at the highest dose activity change, negative = inhibition, actives largely listed as inhibitors; active means well fitted inhibition curve with a large enough effect; inconclusive means small, poorly fitted or top-dose-only effect, or another doubt; inactive means no such curve, though single readings can be large or run the other way; further: potency means the concentration at half of the fitted maximal effect; on the % scale 0 is the no-effect control and ±100 the full control effect
#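 Firefly luciferase activity from engineered P. falciparum reports growth; inhibitors lower the luminescent signal. Cultures contained 2% hematocrit erythrocytes at 0.1% final parasitemia.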
# NS1 inh – qHTS Assay for Inhibitors of Influenza NS1 Protein Function. AID 2326, 2010. 270,000 tested, 0.4% active. Potency, µM (doses to about 46.1 µM), without a hit: at the highest dose activity, positive = more growth; further: potency means the concentration at half of the fitted maximal effect; actives are rising curves; nearly all actives have a fitted effect of over 50% in size
#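 Read-out: OD600 growth recovery of NS1-expressing budding yeast. Cells grown overnight at 30C in -URA glucose medium, washed, resuspended and diluted 1:100 in 2% galactose assay medium, pH 6.0. Same strain lacking NS1 served as positive control.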
# The depositor's hits bear a star; u = inconclusive; x = no result given; + = active, no number; [ ] = another dose, or the depositor's remark. Unless noted, the call rests on the fitted dose curve.
SMILES,Pf growth 96h,Shiga inhibitor,CHX counter,SARS PLP yeast,Pf growth 48h,NS1 inh
COC(=O)c1cc(S(=O)(=O)N2CCCCC2)ccc1N1CCOCC1,-11.8%,x,x,-0.4%,u,x
COc1ccccc1NC(=O)C1Cc2ccccc2CN1C(=O)c1ccco1 (stereo unspecified),-18.9%,31.9,-4.1,-8.1%,u,11.0%
Cc1occc1-c1nnc(SCC(=O)Nc2nccs2)n1Cc1ccco1,x,-5.8,1.0,-3.9%,12.0%,-0.8%
CCOC(=O)N1CCN(C(=O)C2CCCN(S(=O)(=O)c3c(C)cc(C)cc3C)C2)CC1 (stereo unspecified),10.4µM*,-7.8,-3.7,2.2%,u,-9.0%
Oc1ccc(N=Nc2c(O)ccc3ccccc23)cc1,u,-36.1,32.0*,-25.8%,u,-35.7%
O=C(NC(=S)Nc1ccc(N2CCOCC2)cc1)c1cccs1,0.0%,73.4*,41.1*,0.0%,45.2%,2.8%
Cc1ccc(S(=O)(=O)CCC(=O)NC2CCCC2)cc1,-17.7%,-8.0,-1.1,-3.3%,13.2%,10.5%
COc1ccc(CC(=O)Nc2cccc(C(=O)NN3C(=O)c4ccccc4C3=O)c2C)cc1,10.1%,-9.7,-2.8,24.8%,25.1%,-10.4%
Cc1nc2ccccc2c(=O)n1NC(=O)c1ccc(C(C)(C)C)cc1,u,3.9,-2.0,-3.7%,11.3%,-2.5%
COc1ccc(-c2cc(C(=O)NC3=NCCS3)c3ccccc3n2)cc1OC,u,46.1,26.8*,0.2%,-9.4%,1.1%
COc1ccc(C(=O)Nc2ccc3ccccc3c2)c(OC)c1,u,85.7*,30.1*,-9.6%,105.1%,-85.3%
O=C(C1CCCCN1S(=O)(=O)c1ccccc1[N+](=O)[O-])N1CCCCC1 (stereo unspecified),3.4%,6.7,10.4,0.5%,-3.8%,-1.2%
CCOC(=O)N1CCN(C(=O)CCn2c(=S)[nH]c3ccsc3c2=O)CC1,9.28µM*,14.1,12.9,-1.0%,18.8%,x
Cc1ccccc1NC(=O)COC(=O)c1ccc(S(C)(=O)=O)c([N+](=O)[O-])c1,-1.2%,11.3,13.5*,0.7%,-15.6%,0.6%
N=c1ccn(Cc2c(Cl)cccc2Cl)cc1,u,-8.5,1.4,0.5%,u,1.7%
CNC(=S)Nc1ccc(C)cc1,-18.1%,-8.0,-2.7,20.5%,4.1%,7.8%
CCCCN(C(=O)Cn1nnc2ccccc21)C(C(=O)NCCOC)c1cccs1 (stereo unspecified),25.5%,-3.1,-2.5,9.0%,-3.7%,3.0%
O=C(CSc1nc(-c2ccccc2)c(-c2ccccc2)o1)NCCCO,-5.7%,-18.6,0.9,4.6%,u,-5.3%
COc1ccc(OC)c(NC(=O)C2=C(C)Nc3ncnn3C2c2cccs2)c1 (stereo unspecified),-17.7%,-1.2,-4.3,-1.9%,-13.6%,-31.7%
CC(C)CCN1CCN(Cc2ccc(C#CCCO)cc2)CC1CCO (stereo unspecified),11.7µM*,-3.9,1.0,1.5%,-19.9%,-5.9%
CCOC(=O)c1cnc(-n2nc(C)cc2C)nc1NNc1nc(-c2ccccc2)cc(-c2ccccc2)n1,u,-10.9,-1.1,5.6%,1.47µM*,u
c1ccc2c(c1)OCC(CNCC1COc3ccccc3O1)O2 (stereo unspecified),0.208µM*,-2.0,-3.6,-13.0%,5.5%,-32.1%
Cc1ccc(S(=O)(=O)c2cnc(-c3ccccc3)nc2N2CCCCC2)cc1,-7.8%,31.4,0.0,0.2%,13.1µM*,13.3%
O=C(Nc1ccc(OC(F)F)c(Cl)c1)Nc1ccc2c(c1)OCO2,x,42.2,25.6,-11.0%,u,-5.0%
CCCCOC(=O)Nc1nc(C)c(C(=O)OCC)s1,1.47µM*,23.3,12.1,x,x,-54.5%
SMILES,Pf growth 96h,Shiga inhibitor,CHX counter,SARS PLP yeast,Pf growth 48h,NS1 inh
CCOC(=O)[C@H]1[C@H]2COc3ccc(OC)cc3[C@@H]2N2C(=O)c3cc(F)c(F)cc3NC(=O)[C@@]12C,u,x,x,0.7%,u,x
O=C(Nc1ccccc1C(=O)N/N=C/c1ccco1)c1ccccc1,23.0%,+,16.6,-23.9%,28.4%,-5.7%
O=C1CCN(S(=O)(=O)c2cccs2)c2ccc(C(F)(F)F)cc2N1,51.6%,17.0,9.6,1.1%,-12.8%,-1.7%
Clc1cccc(-c2ccc(C=Nc3ccc(N4CCOCC4)cc3)o2)c1,10.4µM*,-10.0,2.5,-23.4%,3.6%,-5.2%
O=C(c1ccccc1)c1ncc[nH]1,91.7%,36.0,18.7*,-3.2%,53.9%,6.8%
Nc1cnc(Nc2ccc(Br)cc2)nc1N,u,57.8*,27.5*,-1.6%,-57.1%,8.0%
C=CC[C@H](CC(=O)OC(C)(C)C)C(=O)OC[C@H]1CCCN1C(=O)[C@H](CC=C)CC(=O)NCCO,x,x,x,-13.2%,x,x
CC(=NCC1CCCO1)c1c(O)n(C)c(=O)n(C)c1=O (stereo unspecified),14.7µM*,-5.3,1.7,0.1%,3.2%,-9.8%
COc1ccccc1C1=NOC(Cn2c(NCCOCCO)nc3c2c(=O)n(C)c(=O)n3C)C1 (stereo unspecified),1.9%,15.0,-1.4,0.7%,4.2%,-2.0%
CC(Sc1ccccc1)C(=O)NCCc1ccccc1 (stereo unspecified),9.28µM*,32.5*,24.1*,-1.1%,15.0%,-6.1%
Cc1csc(CN(C)C(=O)CC2C(=O)NCCN2Cc2ccc(F)c(F)c2)n1 (stereo unspecified),13.1µM*,12.5,-1.0,0.4%,7.1%,-2.2%
CCOC(=O)c1cnc(SCc2nc(N)nc(Nc3ccc(C)cc3)n2)nc1N,x,16.5,13.2*,-11.2%,u,3.8%
CCOC(=O)C1CCCN(C(=O)c2cc3ccc(OC)cc3[nH]2)C1 (stereo unspecified),110.5%,36.1,22.9*,-2.1%,100.9%,-6.9%
N/C(=N\OC(=O)/C=C/c1ccccc1)c1ccncc1,164.3%,70.7*,21.4*,-7.4%,106.9%,x
COc1ccc(N2CCN(c3nc4ccccn4c(=O)c3C=O)CC2)cc1,-0.2%,16.0,13.1*,6.3%,14.0%,-2.9%
Cn1c(CNC(=O)c2ccccc2F)nnc1SCCOc1ccccc1,u,-13.2,-1.5,0.9%,-8.9%,-1.7%
O=C(NC1=NCCS1)c1cc(-c2ccc(-c3ccccc3)cc2)nc2ccccc12,92.6%,28.3,23.7*,-75.1%,74.7%,0.2%
Cc1ccc(-n2nnnc2SC(C(=O)c2c[nH]c3ccccc23)c2ccccc2)cc1 (stereo unspecified),1.47µM*,-9.0,-1.8,-22.9%,u,27.4%
Nc1nc(-c2cccc(Br)c2)cs1,91.9%,82.1*,45.9*,-57.2%,x,-188.7%
Cc1ccc(C2(C)NC(=O)N(CC(=O)NNC(=O)c3ccccc3)C2=O)cc1 (stereo unspecified),-10.7%,x,x,-1.8%,-25.5%,x
CCCC1CCC(C(=O)Nn2cnc3ccccc3c2=O)CC1 (stereo unspecified),2.08µM*,20.7,10.8,-10.5%,-18.0%,6.2%
O=C(Nc1ccccc1)c1ccc(CN2CCc3ccccc3C2)cc1,39.4%,54.4,27.1*,4.9%,-15.2%,x

# Screening data deposited in PubChem BioAssay by National Center for Advancing Translational Sciences (NCATS).
